Rows were chosen to be rich in hits. Some 2.8% of all compounds tested hit in one or more screens of this group.
KDM5B inh: KDM5B demethylase inhibition. Q9UGL1. KDM5B demethylase, FDH-coupled NADH fluorescence (FDH is formaldehyde dehydrogenase). Potency, µM (titrated, usually from 57.7 µM), hits mostly inhibitors. hit rate 2.6% among 220,000; active = well fitted inhibition curve with a large enough effect; inconclusive = small, poorly fitted or top-dose-only effect; inactive = no such curve, though single readings can be large or run the other way; note: potency is the fitted concentration of half-maximal effect; 0% is about no effect; nearly all actives have a fitted effect of over 70% in size
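KDM5BΔAP (200 nM final) in 50 mM HEPES pH 7.5, 0.01% Tween-20 was preincubated 10 min at RT with compound over a concentration range. Substrate mix (H3K4me3 12.5 µM, α-KG 25 µM, Fe²⁺, ascorbate, NAD⁺, FDH) was added, and NADH fluorescence change over 30 min gave dose-response curves.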
IP6K1 inhibitor: inhibitors of human IP6K1; IP6K1 kinase, ADP-Glo luminescence, 2 h; stronger effect = lower value; activity change, % (series mostly up to about 58 µM); hit rate 0.81% among 140,000; in the data active = activity change below about -25%; note: % is set by controls: 0 for no effect and ±100 for the full control effect
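ADP-Glo luminescence measures ADP made by human IP6K1 during a 2 h RT reaction with ATP/IP6 (mix at 1.3 mM/130 uM); top library doses 57.5 and 19.1 uM final.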
* = called active by the depositor; i = inactive; ? = inconclusive; nt = no result given.

SMILES	KDM5B inh	IP6K1 inhibitor
O=C(NCc1nnc2cc(-c3nc(C4CC4)no3)ccn12)c1c(F)cccc1F	25.1µM*	13.0
Cc1cc(C)n2nc(C(=O)N3CCCC4(CNC(=O)O4)C3)cc2n1 (stereo not drawn)	25.1µM*	-2.7
O=C(Nc1nc2nc(-c3ccccc3)cc(=O)n2[nH]1)c1ccc(Cl)cc1	i	-0.2
COc1cccc(-c2cccc(CN3CCCC3C(=O)N3CCCC(C)C3)c2)c1 (stereo not drawn)	nt	23.1
Cc1cc(N2CCC(c3nccn3Cc3ccccn3)CC2)nc2ccccc12	31.6µM*	-8.6
Cn1ncc2c(C(=O)NCc3cccc(F)c3)cc(-c3cccc(C(F)(F)F)c3)nc21	nt	-1.6
Cc1cc2cc(-c3c(C)noc3C)nc(N3CCN(c4ccccn4)CC3)c2o1	31.6µM*	-10.8
O=C(N1CCCCC1)N1CCN(C2CCNCC2)C(=O)C1	89.1µM*	11.2
O=C(NCc1nnc2ccc(-c3ccc(F)cc3)nn12)c1ccoc1	?	16.2
O=C(CCNc1c(-c2ccccc2)nc2cnccn12)N1CCCC1	28.2µM*	-7.4
CCCNC(=O)N1CCCCCC1CN1CCCC1 (stereo not drawn)	25.1µM*	-14.4
C#CCOc1ccc2ccccc2c1C=O	i	nt
Cc1nn2c(c1-c1ccccc1OCc1ccccc1)N(Cc1ccccc1O)CCC2	?	13.6
COc1ccc(OCC(=O)n2nc(C)c(S(=O)(=O)N3CCc4ccccc4C3)c2C)cc1	i	nt
CN(C)c1cccc(-c2nccc3c(=O)cc(N4CCOCC4)oc23)c1	35.5µM*	-23.0
O=C(NCCc1ccc(F)cc1)C1CCCC1	i	nt
Cc1cc(C(=O)Nc2ccc(SC3CCCC3)cc2)c(C)o1	i	nt
O=C(NCc1ccc(C(F)(F)F)cc1)c1cc(Br)cn2ccnc12	14.1µM*	-2.8
CCOC(=O)c1ccccc1NC(=O)Cn1c(-c2cnccn2)nc(C)c(C)c1=O	i	-4.1
COc1cccc(-c2cc3c(=O)n(CCNC(=O)c4cc(C)cc(C)c4)ccn3n2)c1	31.6µM*	-11.9
COc1cccc(CN2CCc3c(cc(C(=O)Nc4cc(C)ccc4OC)n3C)C2)c1	?	-5.7
CN1CCN([C@@H]2[C@H](O)[C@H](CO)O[C@@H]2CN(Cc2ccc(Cl)cc2)Cc2cccc(Cl)c2)CC1	i	-4.1
Cc1ccc2c(C(=O)NCc3ccc(Cl)nc3)cnn2c1	39.8µM*	-3.8
c1ccc(-c2cc3c(cn2)NCCN(Cc2ccccn2)C3)cc1	35.5µM*	-14.7
CC(C)CNC(=O)c1cc(-c2ccccc2F)cc2c1OCCN2Cc1cccnc1	31.6µM*	-20.9
SMILES	KDM5B inh	IP6K1 inhibitor
CN(C)c1nccnc1OC1CCN(S(=O)(=O)c2ccccc2)C1 (stereo not drawn)	i	8.2
Cc1ccc(CC(=O)N2CCCN(c3cc(-c4ccccc4)[nH]n3)CC2)cc1	28.2µM*	-7.5
CCOC(=O)C1CCN(C(=O)C2CCc3nnc(-c4cccc(C(F)(F)F)c4)n32)CC1 (stereo not drawn)	nt	22.9
CCCNC(=O)N1CCc2c(sc3ncnc(N4CCN(C)CC4)c23)C1	28.2µM*	-2.6
Cc1c(Cl)cccc1S(=O)(=O)N(Cc1nccn1C)C1CC1	i	nt
O=C(C1CCCN1c1nc2ncccc2o1)N1CCCC1 (stereo not drawn)	39.8µM*	0.6
Cc1cccc(-c2cnc3n[nH]c(-c4ccccc4)c3n2)c1	35.5µM*	3.8
Cc1cc(N2C(=O)CCS2(=O)=O)ccc1S(=O)(=O)NC(C)C	i	nt
CCCn1nc(C(=O)OC(C)C(=O)NCc2ccco2)c2ccccc2c1=O (stereo not drawn)	i	nt
O=C(NCC(F)(F)F)c1cc(Br)cn2ccnc12	35.5µM*	1.9
CC(C)NC(=O)C(C)Sc1nc2ccc(F)cc2c(=O)[nH]1 (stereo not drawn)	i	nt
CNC(=O)CCn1ncc2cc(OCc3ccccc3-c3cccnc3OC)ccc21	i	17.4
Cc1ccc(NS(=O)(=O)c2cc(C(=O)O)cc3c2CCC3)cc1F	i	nt
C#CCN(CC(=O)NC(=O)NC)C1CCCCC1	i	nt
O=[N+]([O-])c1ccc(N=Cc2cccnc2)cc1	i	nt
c1ccc(Nc2cnc3ccc(N4CCOCC4)nn23)cc1	i	11.7
CC(C)c1noc(-c2cccn3c(CNC(=O)c4cc(F)ccc4F)nnc23)n1	25.1µM*	12.3
Cn1ncc2c(C(=O)N3CCOCC3)cc(-c3ccc([S+](C)(=O)[O-])cc3)nc21	?	-2.5
O=C(Nc1ccc(Cl)cc1)c1nc2c(o1)CCN(Cc1cccc(O)c1)CC2	31.6µM*	-8.8
CCCOc1nccnc1NC1CCN(S(=O)(=O)C2CC2)CC1	15.8µM*	-3.2
CO[C@H]1C(=O)N(C2CCN(C(=O)c3n[nH]c4ccccc34)CC2)[C@H]1c1ccncc1	i	18.0
CN(CC#N)C(=O)c1cc(-c2ccc(C(F)(F)F)cc2)nc2c1cnn2C	nt	-13.2
CC1(COc2cccnc2)COc2ccc(C(=O)N3CCN(c4ccccn4)CC3)cc2N1 (stereo not drawn)	?	12.9
CCOc1cccc(C(=O)Nc2ccc(-c3nc4ncccc4o3)cc2C)c1	i	24.1
COc1ccc(CNC(=O)c2ccc(Cn3ccn4nc5c(c4c3=O)CCCC5)cc2)cc1	?	39.1
SMILES	KDM5B inh	IP6K1 inhibitor
Cc1ccc2nc(SCc3nc(-c4cccc(Cl)c4)no3)[nH]c2c1	i	nt
O=C(O)c1cccc2ncccc12	i	nt
c1ccc2c(-c3ccn[nH]3)cccc2c1	i	nt
CN(C)C[C@@H]1CN(c2ccncn2)C[C@H]1NC(=O)c1cccc2[nH]ccc12	i	0.4
COc1ccc(-c2c(C(=O)NCc3ccc(Cl)cc3)nc3sccn23)cc1	nt	13.7
Cn1ncc2c(C(=O)N3CCC(C#N)CC3)cc(-c3ccc(Cl)nc3)nc21	nt	1.9
CCC1(O)CCC12CCN(C(=O)CCc1ccccc1)CC2 (stereo not drawn)	nt	9.1
COc1ccc(C(=O)N2CCCCC2CCn2cc(-c3ccccc3)nn2)cc1 (stereo not drawn)	nt	15.0
CCCCCCCCCCSCC(=O)OCC(=O)c1ccc(-c2ccccc2)cc1	i	nt
CC(C)CCCC(C)NC(=O)CCNC(=O)c1ccccc1 (stereo not drawn)	i	nt
O=C(Cc1cccc(Cl)c1)NCc1nnc2ccc(-c3ccc(F)cc3)nn12	?	15.1
COc1ccc(Cl)cc1-c1ncc2c(n1)OCCN(c1ccccc1)C2=O	28.2µM*	11.1
COc1cc(-c2onc(C)c2C(=O)NCCc2cccs2)cc(OC)c1OC	22.4µM*	-1.4
O=C(NCc1ccc(C(F)(F)F)cc1)C1CN(C2CCCCC2)C(=O)N1 (stereo not drawn)	nt	-1.0
CC(C)C(=O)Oc1ccc2c(=O)c(-c3ccc(Cl)cc3)coc2c1	i	nt
Cc1ccc(-c2ccc(C=O)cc2)cc1Cl	50.1µM*	-12.5
CCOCC1(C)COc2ccc(C(=O)NCc3ccc(F)cc3)cc2N1 (stereo not drawn)	?	9.0
CCCCNC(=S)Nc1ccc(Br)c(C)c1	i	nt
c1ccc(CN2CCNc3cc(-c4ccncc4)ncc3C2)cc1	i	-14.7
COc1cccc(-c2ccc(CN3CCCC(NC(=O)C(C)(C)C)C3)cc2)c1 (stereo not drawn)	nt	2.2
COc1ccc(NC(=O)c2cc(C3CC3)nc3c2c(C)nn3-c2ccccc2)cc1	?	1.4
Cc1c(CN(C)C(=O)c2cc3cc(Br)ccc3oc2=O)cnn1C	i	nt
COc1ccccc1-c1cccc(C(=O)N2CCN(C(=O)NC(C)C)CC2)c1	nt	16.0

Compound activity as filed in PubChem BioAssay.
